High-throughput results as filed in PubChem BioAssay.
Most compounds without a hit are left out; they make up all but 19% or so of the library.
ELG1 repair inh = blocks ELG1-dependent DNA repair in HEK293T cells. Potency, µM (doses to about 46.1 µM), for inactives: at the top dose activity change, negative = inhibition, hits mostly inhibitors. HEK293T ELG1-luciferase reporter, luminescence, 16 h; DNA damage induced by 5-fluorouridine. AID 504467. 2.3% of 330,000 active; further: potency means the concentration at half of the fitted maximal effect; nearly all actives have a fitted effect of over 55% in size
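Cells (2,000 per well) received 5-fluorouridine plus test compound or DMSO and were incubated 16 hr at 37 °C, 5% CO2. Luciferase activity was read by luminescence 30 min after ONE-Glo addition; signal suppression marked inhibition of damage-induced ELG1 function.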
IL-1B inflam inh = inhibitors of inflammasome signaling (IL-1 beta secretion); AID 743279; THP-1 LPS/ATP IL-1B secretion, AlphaLISA, 16 h; hits give low values; activity change, % at 57.5 µM; 4.7% of 360,000 active; in the data active means activity change below about -50%; inconclusive means mostly about -30% to -49%
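Secreted IL-1B measured by AlphaLISA bead assay after 16 h compound exposure of THP-1 cells; compounds (final up to 57.5 uM) added 1 h before LPS (250 ng/mL) and ATP (1.25 mM) stimulation; lower signal means less secretion.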
Giardia kill = Giardia lamblia killing; 0.15% of 340,000 active; activity change, % at 7.66 µM, hits read low; Giardia lamblia trophozoite viability; AID 540267; in the data active means activity change below about -80%; inconclusive means between about -30% and that limit;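 further: parasites exposed to compound for two days anaerobically before the ATP read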
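Killing of trophozoites was scored by loss of ATP luminescence after a 48 hrs anaerobic exposure to compounds at 37 deg C, using 100 cells per well.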
TDP1 inh = TDP1 (human) enzyme inhibition; 0.28% of 350,000 active; recombinant TDP1, AlphaScreen DNA substrate cleavage; Potency, µM (top dose mostly 130 µM), without a hit: top-dose activity change, negative = inhibition, actives largely listed as inhibitors; Q9NUW8; further: potency means the concentration at half of the fitted maximal effect; nearly all actives have a fitted effect of over 40% in size
Target sequence (Q9NUW8 whole entry, looked up): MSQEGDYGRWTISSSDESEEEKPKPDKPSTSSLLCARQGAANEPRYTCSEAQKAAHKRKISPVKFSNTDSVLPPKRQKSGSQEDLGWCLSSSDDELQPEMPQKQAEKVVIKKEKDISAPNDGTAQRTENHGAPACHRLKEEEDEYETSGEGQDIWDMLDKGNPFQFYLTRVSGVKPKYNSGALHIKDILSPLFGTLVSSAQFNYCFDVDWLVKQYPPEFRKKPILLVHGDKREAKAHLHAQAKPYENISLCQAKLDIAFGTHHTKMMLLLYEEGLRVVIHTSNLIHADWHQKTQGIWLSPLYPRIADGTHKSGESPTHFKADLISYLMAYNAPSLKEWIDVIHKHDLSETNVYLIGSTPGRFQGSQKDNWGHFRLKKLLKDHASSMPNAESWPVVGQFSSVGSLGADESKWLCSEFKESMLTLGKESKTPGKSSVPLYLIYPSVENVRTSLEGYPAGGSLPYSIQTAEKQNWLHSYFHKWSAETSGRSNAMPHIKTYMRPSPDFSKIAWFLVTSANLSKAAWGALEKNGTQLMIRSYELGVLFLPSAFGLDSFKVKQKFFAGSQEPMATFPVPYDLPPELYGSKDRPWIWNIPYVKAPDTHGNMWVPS
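Steps: enzyme plus compound, 15 min RT; add biotin/phosphotyrosine-FITC oligonucleotide (15 nM final), react 5 min; add donor/acceptor beads (10 ug/ml final), 10 min; read AlphaScreen. Tdp1 at 1 nM final.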
DT40 TDP1 no CPT = qHTS for Inhibitors of human tyrosyl-DNA phosphodiesterase 1 (TDP1): qHTS in cells in absence of CPT. DT40 Tdp1-/- hTDP1 cells, no CPT, ATP luminescence, 48 h. Potency, µM (highest dose often 46.2 µM), without a hit: at the top dose activity change, negative = growth inhibition, usual class: inhibitors. 15% of 420,000 active. AID 686978, 2013; further: potency means the concentration at half of the fitted maximal effect; nearly all actives have a fitted effect of over 55% in size
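Compound effects on proliferation are scored in DT40 Tdp1-/-;hTDP1 cells in the absence of CPT. ATP levels (CellTiter-Glo luminescence) are recorded after a ≥48 hr, 37 °C incubation.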
TDP1 cell CPT = DT40-hTDP1 cell growth loss with CPT | chicken DT40 Tdp1-/-;hTDP1 cells + 20 nM CPT, ATP luminescence, 48 h | Potency, µM (titrated, usually from 46.2 µM), for inactives: top-dose activity change, negative = growth inhibition, actives largely listed as inhibitors | 12% of 420,000 active; further: potency means the concentration at half of the fitted maximal effect; nearly all actives have a fitted effect of over 55% in size
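Chicken DT40 Tdp1-/- cells stably complemented with human TDP1 were seeded at 400 cells/well in medium containing 20 nM camptothecin, exposed to pin-transferred compounds, and grown at 37 °C for at least 48 hr. Viability was read as ATP luminescence.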
* marks the source's active call; other numbers are inactive results; i = inactive; ? = inconclusive; / = no result given; [ ] = another dose, or the depositor's remark. Unless noted, the call rests on the fitted dose curve; in most records, active means well fitted curve in the direction sought with a large enough effect; inconclusive means small, poorly fitted or top-dose-only effect, or another doubt; inactive means no such curve, though single readings can be large; an effect the other way counts as inactive or inconclusive. On the % scale 0 is the no-effect control and ±100 the full control effect.

SMILES	ELG1 repair inh	IL-1B inflam inh	Giardia kill	TDP1 inh	DT40 TDP1 no CPT	TDP1 cell CPT
COc1ccc(/C=C/CN2CCC(Oc3ccc(C(=O)N4CCCCC4)cc3)CC2)cc1	-11%	i	4	5%[56.1 µM]	15µM*	?
COc1ccc(CNC(=O)C2CCN(S(=O)(=O)c3cccc4nonc34)CC2)cc1	1%	8	-9	-6%	0%	4%
CC1CCCCN1C(=O)CSc1nc2cc3c(cc2c(=O)n1Cc1ccc2c(c1)OCO2)OCO3 (stereo not given)	?	?	2	7%	23µM*	21µM*
Cc1occc1C(=O)O/N=C(\N)c1ccc(Cl)cc1	?	-15	11	3%	-22%	-3%
O=C1CN(C(=O)COC(=O)CCS(=O)(=O)c2ccccc2Cl)c2ccccc2N1	1%	-25	-20	/	?	18µM*
O=C(CCS(=O)(=O)c1ccc(Cl)cc1)Nc1nnc(-c2ccco2)o1	-2%	-81*	-5	/	?	9.2µM*
CC1CCC(NC(=O)c2cccc(S(=O)(=O)NCc3ccccc3)c2)CC1 (stereo not given)	-14%	-16	-3	/	?	-27%
CCC(O)(CC)C(=O)NN(C(=O)CCl)c1ccccc1	?	-82*	15	5%	15µM*	13µM*
Cc1c(NC(=O)c2c(N)sc3c2CCCC3)c(=O)n(-c2ccccc2)n1C	15%	29	11	7%	2%	0%
COc1cccc(NC(=O)c2sc3nc(N4CCOCC4)c4c(c3c2N)CC(C)(C)OC4)c1	/	/	/	1%	6.5µM*	5.8µM*
CCOC(=O)C1C(=O)C=C(c2ccc(C)cc2)CC1c1cccc([N+](=O)[O-])c1 (stereo not given)	?	-22	-7	0%	?	?
CCCCN(C)C(=O)C1CCC(CNS(=O)(=O)c2ccc3c(c2)CC(C)N3C(C)=O)CC1 (stereo not given)	-29%	17	9	4%	16µM*	13µM*
O=C(COC(=O)c1ccc2ncsc2c1)Nc1cc([N+](=O)[O-])ccc1Cl	?	19	-17	-13%	-24%	-15%
CCCCc1nn2c(=O)cc(COC(=O)c3ccc(NC(=O)c4cccc(OC)c4)cc3)nc2s1	/	/	/	1%	-7%	5%
OC[C@@H]1CN(Cc2ccccc2)C[C@H](n2ccc3c(N4CCCC4)ncnc32)O1	/	-56*	/	/	?	-7%
COC(=O)c1c(NC(=O)/C=C/C(=O)O)sc(C)c1-c1ccc(C(C)C)cc1	-18%	-101*	-3	5%	21µM*	4.6µM*
Cc1ccc(-n2ncc(C(=O)NCCN3CCCC3)c2C2CCN(C(=O)OC(C)(C)C)CC2)cc1	/	/	/	3%	?	23µM*
COc1ccc(-n2c(CN3CCN(Cc4ccccc4)CC3)nc3ccc([N+](=O)[O-])cc3c2=O)c(OC)c1	6%	62	8	7%	-7%	?
CCOC(=O)c1cnc2c(OC)cccc2c1N1CCN(c2ccccc2OC)CC1	10µM*	-97*	-1	11%	13µM*	?
O=C(CSc1nnc(-c2ccccc2O)n1Cc1ccccc1)NNC(=O)c1ccccc1O	1%	0	5	5%	?	?
CC(=O)n1cc([C@H]2C=C(C(=O)Nc3ccccc3)O[C@@H](OCc3ccc(CO)cc3)C2)c2ccccc21	9.2µM*	0	-4	6%	9.2µM*	8.2µM*
C/C(=N\NC(=S)NCCc1ccccc1)c1ccc(Cl)cc1Cl	0%	3	6	3%	16µM*	?
CCOc1ccc(/C=N/NC(=O)c2ccc(CSc3nc4ccccc4[nH]3)cc2)cc1	-9%	21	4	-1%	23µM*	23µM*
COc1cc(OC)c(NC(=O)c2cc3ccccc3cc2O)cc1Cl	/	-78*	-2	/	?	10µM*
COC(=O)[C@@]1(Cc2ccccc2)[C@H]2c3cc(C(=O)N4CCCC4)n(CCO)c3C[C@H]2CN1C(=O)c1ccccc1	/	/	/	9%	/	/
SMILES	ELG1 repair inh	IL-1B inflam inh	Giardia kill	TDP1 inh	DT40 TDP1 no CPT	TDP1 cell CPT
Cc1ccc(S(=O)(=O)NC(CC(=O)NCC2CCCO2)c2ccccc2)cc1 (stereo not given)	3%	15	-7	-5%	0%	-2%
COc1ccc(C)cc1NC(=O)C(C)N(c1ccc(C)cc1)S(C)(=O)=O (stereo not given)	-1%	17	-9	5%	?	-8%
C/C(=N\NC(=O)c1ccc(Cl)cc1)c1cccs1	?	-63*	-22	0%	?	-17%
O=C(c1ccc2c(=O)n(Cc3ccc4c(c3)OCO4)c(=S)[nH]c2c1)N1CCN(Cc2ccccc2)CC1	/	/	12	/	?	?
Cc1ccc(S(=O)(=O)N2CCN(Cc3ccccc3Cl)CC2)cc1	/	/	/	-9%[12.3 µM]	18µM*	?
Cc1cc(Cl)ccc1OCC(=O)N1CCCCC1	?	-5	-19	6%	-22%	-4%
COc1ccc(/C=C\c2onc(C)c2S(=O)(=O)N2CCC(C(=O)Nc3cccc(C)c3C)CC2)cc1	/	/	/	-5%	-14%	?
CNS(=O)(=O)c1cc(-c2nnc(Nc3ccc(NC(C)=O)cc3)c3ccccc23)ccc1C	-40%	?	-23	/	18µM*	16µM*
CCNC(=O)C1(C)CCCN1C(=O)c1c(F)cccc1F (stereo not given)	/	0	/	/	-13%	-30%
O=C(CNCc1cccc(Cl)c1)N1CCc2ccccc2C1	?	14	2	/	5%	-22%
C=CCC[C@@H](Cc1ccc(F)cc1)C(=O)OC[C@@H](Cc1c[nH]c2ccccc12)NC(=O)[C@H](CC=C)CC(=O)N[C@H](CO)Cc1ccccc1	12%	91	-4	2%	?	?
CC1(C)c2[nH]c3ccccc3c2C[C@@H]2C(=O)N(c3cc(F)ccc3F)C(=O)N21	/	/	-28	/	/	/
COc1ccc(-c2csc3ncnc(Nc4ccc(OC)cc4OC)c23)cc1	/	/	/	-1%	?	4.1µM*
COCc1nc2ccccc2n1Cc1ccccc1C	-9%	-6	-19	4%	?	?
COc1ccc(C2c3cc(OC)c(OC)cc3CCN2C(=O)c2ccccc2)cc1OC (stereo not given)	6.5µM*	-10	1	/	9.2µM*	?
O=C(OCc1ccccc1)C1CCCN1C(=O)c1ccccc1[N+](=O)[O-] (stereo not given)	-29%	-63*	15	-3%	16µM*	15µM*
Cc1ccccc1CN1c2ccccc2-c2nc(SCC(=O)NCCc3ccccc3)ncc2S1(=O)=O	/	/	/	0%	?	-10%
